Screening data (PubChem BioAssay)
POLB inh – DNA polymerase beta (human) inhibition | Pol beta primer extension/strand displacement, fluorescence kinetic | Potency, µM (series often up to 114 µM), for inactives: at the highest dose activity change, negative = inhibition, most hits filed as inhibitors | 1.3% of 340,000 active | P06746; also: potency is read from the fitted curve at half-maximal effect; % is scaled to controls: 0 for no effect and ±100 for the full control effect
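Pol beta (10 nM) was preincubated with compound for 15 min at room temperature. The reaction was then started with 50 nM substrate and read immediately and after a further 10 min at room temperature.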
FEN1 inhibitor – blocks human flap endonuclease 1. Recombinant FEN1 flap cleavage, fluorescence, 15 min. P39748. Potency, µM (highest dose often 114 µM), for inactives: at the highest dose activity change, negative = inhibition, actives largely listed as inhibitors. AID 588795. 0.35% of 390,000 active; also: potency is read from the fitted curve at half-maximal effect; % is scaled to controls: 0 for no effect and ±100 for the full control effect; nearly all actives have a fitted effect of over 65% in size
Target sequence (P39748 whole entry, looked up): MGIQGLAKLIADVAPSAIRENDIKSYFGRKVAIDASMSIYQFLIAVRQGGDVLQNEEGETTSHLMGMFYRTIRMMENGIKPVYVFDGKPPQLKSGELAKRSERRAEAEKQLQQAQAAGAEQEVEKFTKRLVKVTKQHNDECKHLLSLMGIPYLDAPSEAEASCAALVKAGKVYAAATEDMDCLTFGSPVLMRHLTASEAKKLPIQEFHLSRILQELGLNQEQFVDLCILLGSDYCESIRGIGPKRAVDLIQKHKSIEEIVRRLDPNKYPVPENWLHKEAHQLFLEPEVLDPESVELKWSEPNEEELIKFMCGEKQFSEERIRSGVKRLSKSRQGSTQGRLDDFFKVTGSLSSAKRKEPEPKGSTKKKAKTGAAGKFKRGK
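With each library titrated from low to high concentration, compounds met 10 nM FEN1 for 15 min at room temperature before 50 nM substrate was added; readings at 0 and 15 min fed four-parameter Hill curve fits.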
Pol kappa inh-1 – blocks human DNA polymerase kappa activity; Q9UBT6; purified Pol kappa, fluorescent DNA synthesis assay, 10 min; Potency, µM (titrated, usually from 107 µM), inactives show top-dose activity, negative = inhibition, hits mostly inhibitors; 0.53% of 400,000 active; AID 588579; also: potency is read from the fitted curve at half-maximal effect; % is scaled to controls: 0 for no effect and ±100 for the full control effect
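10 nM Pol kappa preincubated 15 min at room temperature with compounds, then reaction started with substrate at 50 nM final. Fluorescence read kinetically at 0 and 10 min; buffer-only wells served as negative control.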
Pol eta inh-1 – DNA polymerase eta (human) inhibition. 1.2% of 390,000 active. AID 588591. Q9Y253. Potency, µM (doses to about 114 µM), without a hit: top-dose activity change, negative = inhibition, actives largely listed as inhibitors. recombinant Pol eta, fluorescent DNA replication assay; also: potency is read from the fitted curve at half-maximal effect; % is scaled to controls: 0 for no effect and ±100 for the full control effect
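Pol eta at 10 nM preincubated with compounds 15 min at room temperature; reaction started with fluorescent substrate (50 nM final) and read kinetically at 0 and 10 min.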
PI5P4Ka inh – inhibitors of human PI5P4K alpha. max response, %. 1.2% of 330,000 active. PI5P4Kalpha enzyme, ADP-Glo luminescence, 60 min; active compounds read low. P48426. AID 652105; active = max response of -50% or lower; inconclusive = between -30% and -50%; inactive = -30% or higher; also: value at the top dose of about 77 µM; % is scaled to controls: 0 for no effect and ±100 for the full control effect
Target sequence (P48426 whole entry, looked up): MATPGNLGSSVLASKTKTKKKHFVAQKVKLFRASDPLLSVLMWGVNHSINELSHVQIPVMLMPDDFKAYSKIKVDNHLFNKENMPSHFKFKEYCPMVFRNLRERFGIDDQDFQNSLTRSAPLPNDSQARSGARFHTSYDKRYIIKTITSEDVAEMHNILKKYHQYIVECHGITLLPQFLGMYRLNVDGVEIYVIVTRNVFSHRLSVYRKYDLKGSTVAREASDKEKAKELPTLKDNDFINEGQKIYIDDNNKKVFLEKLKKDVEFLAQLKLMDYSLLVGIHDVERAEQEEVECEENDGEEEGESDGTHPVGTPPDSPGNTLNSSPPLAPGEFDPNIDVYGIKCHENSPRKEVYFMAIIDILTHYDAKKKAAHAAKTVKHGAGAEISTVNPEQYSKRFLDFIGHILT
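Controls without substrate or without enzyme flank wells where PI5P4Kalpha converts substrate using 5 microM ATP (final). Incubation lasts 60 minutes at room temperature; ADP formed is read by ADP-Glo luminescence.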
Pol iota inh – DNA polymerase iota (human) inhibition; 1% of 390,000 active; Potency, µM (series often up to 115 µM), for the others: at the top dose activity, negative = inhibition, hits mostly inhibitors; Pol iota fluorescent replication assay, 10 min; Q9UNA4; also: potency is read from the fitted curve at half-maximal effect
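Fluorescent replication assay read twice, at 0 min and 10 min after adding 50 nM (final) substrate. Enzyme (10 nM) and compounds were first incubated 15 min at room temperature; enzyme-free buffer wells were negative controls.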
TbPGK inh – blocks T. brucei phosphoglycerate kinase; shares compounds with Pol kappa inh-1; TbPGK coupled GAPDH assay, Kinase-Glo luminescence; Potency, µM (highest dose often 57.5 µM), without a hit: at the highest dose activity change, negative = inhibition, usual class: inhibitors; 79% of 500 active; AID 686980; also: potency is read from the fitted curve at half-maximal effect; % is scaled to controls: 0 for no effect and ±100 for the full control effect; nearly all actives have a fitted effect of over 65% in size
Pol iota confirm – Confirm cherry-picked inhibitors of human polymerase iota; 77% of 1,500 active; AID 720496; shares compounds with Pol kappa inh-1; Pol iota primer extension, TAMRA/BHQ fluorescence; Potency, µM, actives largely listed as inhibitors; also: potency is read from the fitted curve at half-maximal effect
Pol kappa inh-2 – Pol kappa (human) inhibition, cherry-pick confirmation; 76% of 920 active; AID 720501; Potency, µM, most hits filed as inhibitors; purified Pol-kappa, fluorescent strand-displacement substrate; shares compounds with Pol eta inh-1; also: potency is read from the fitted curve at half-maximal effect
Pol eta inh-2 – confirmation of human DNA polymerase eta inhibitors. shares compounds with Pol eta inh-1. Pol eta primer extension, TAMRA/BHQ fluorescence, 10 min. Potency, µM, usual class: inhibitors. 64% of 2,600 active; also: potency is read from the fitted curve at half-maximal effect
* marks the source's active call; other numbers are inactive results; u = inconclusive; x = no result shown; [ ] = dose if it differs, or a comment. Rows were chosen to be rich in hits. Some 2.8% of all compounds tested hit in one or more screens of this group. Unless noted, calls follow the shape of the dose curve; as a rule, active = well fitted curve in the direction sought with a large enough effect; inconclusive = small, poorly fitted or top-dose-only effect, or another doubt; inactive = no such curve, though single readings can be large; an effect the other way counts as inactive or inconclusive.

SMILES | POLB inh | FEN1 inhibitor | Pol kappa inh-1 | Pol eta inh-1 | PI5P4Ka inh | Pol iota inh | Pol iota confirm | Pol eta inh-2 | others
S=C(NCCCN1CCOCC1)NCCCN1CCOCC1 | 55.3% | 1.1% | -4.0% | -7.4% | -16.8 | 6.9% | x | x
Cc1ccc2c(=O)cc(C(=O)Nc3nc4ccc(Cl)cc4s3)oc2c1 | -1.3% | 17.5% | 3.0% | 2.0% | x | 4.6% | x | x
COc1ccc(/C=C2\SC(=S)N(CCC(=O)Nc3cccc(C(=O)O)c3)C2=O)cc1 | u | -29.2% | -2.9% | u | -12.1 | -5.6% | x | x
O=C(CSc1nnc(SCc2ccccc2)s1)N/N=C/C=C\c1ccco1 | 7.08µM* | u | 28.2µM* | 20µM* | -81.9* | u | 42.3* | 42.6*
COc1cccc(-c2nc(-c3ccc(NC(=O)c4ccncc4)cc3)no2)c1 | 14.1µM* | u | -27.1% | 35.5µM* | -2.8 | u | 10.6* | 10.7*
COc1cc2c(cc1OC)C(=O)C(Br)CC2 (stereo unspecified) | x | x | x | 20µM* | -50.6* | x | 67* | u
CCc1ccc(/C(C)=N/NC(=O)CNC(=O)/C=C/c2ccco2)cc1 | x | 44.7µM* | 31.6µM* | 8.91µM* | -84.3* | 5.01µM* | 15* | 21.3* | TbPGK inh=3.26µM*
Oc1ccc(/C=N/N2CCN(C3c4ccccc4-c4ccccc43)CC2)c(O)c1 | 0.0% | -22.0% | -7.2% | -10.6% | 25.6 | 26.1% | x | x
O=Cc1coc2ccc3ccccc3c2c1=O | u | 1.9% | -24.5% | -7.9% | -86.5* | 167.9% | x | x | TbPGK inh=u
N#Cc1ccc(OCC(=O)Nc2cccc(S(=O)(=O)NC3=NCCCCC3)c2)cc1 | x | 3.9% | -35.0% | u | u | 79.4µM* | 67* | u
Cc1cc(/C=N/Nc2ccc([N+](=O)[O-])cn2)c(C)n1-c1ccc(C(=O)O)cc1 | u | u | 79.4µM* | 17.8µM* | -83.7* | 17.8µM* | u | 67.5*
O=c1oc2ccccc2cc1-c1cn2ccccc2n1 | 6.6% | -1.6% | 0.4% | -10.7% | -26.9 | 23.9% | x | x | TbPGK inh=u
CC(C)(C)n1ncc2c(=O)n(Cc3ccc(F)c(C(F)(F)F)c3)cnc21 | x | -9.1% | -6.7% | x | x | 6.7% | x | x
Cc1n[nH]c(=S)n(NC(=O)/C=C/C(=O)Nn2c(=S)[nH]nc(C)c2=O)c1=O | 20µM* | 44.7µM* | 8.91µM* | 8.91µM* | u | u | 21.2* | 9.53* | TbPGK inh=20.6µM*;Pol kappa inh-2=9.47*
CCOC(=O)[C@]12CCCC=C1N(CCC1=CCCCC1)C(=O)[C@H](CC(=O)NCC1CCCCC1)C2 | x | x | x | x | 1.2 | x | x | x
COc1ccc(C(=O)N2C(=S)NC(=O)/C2=C\c2ccc(C)cc2)cc1 | 50.1µM* | u | u | u | -28.6 | u | 75.2* | u
COc1cc(CC2COC(c3ccc(O)c(OC)c3)C2COC(C)=O)ccc1O (stereo unspecified) | 6.31µM* | 56.2µM* | 22.4µM* | 3.55µM* | -94.0* | 10µM* | x | x | TbPGK inh=8.19µM*
CCc1ccc(NC(=O)CCn2nc(-c3ccccc3OC)c3c(C)cc(C)nc32)cc1 | u | 0.0% | -13.9% | -14.7% | x | 10.8% | x | x
O=C(CSc1nc(=O)n(Cc2ccco2)c2c1CCC2)NCc1ccccc1Cl | 18.7% | -3.4% | -4.0%[60.1 µM] | -17.5% | x | 33.4% | x | x
CCc1cccc(NC(=O)c2nc(-c3ccncc3)no2)c1 | 8.8% | 11.7% | -18.4% | -4.3% | x | 11.5% | x | x
Cc1cc(OC(C)C(=O)NC(Cc2c[nH]c3ccc(O)cc23)C(=O)O)c2c(C)c(C)c(=O)oc2c1 (stereo unspecified) | u | -16.4% | -24.5% | u | -5.1 | u | x | u
O=C(O)c1cccc(NC(=S)N/N=C/c2ccccc2OCc2cccc(Br)c2)c1 | -19.0% | 8.2% | -11.4% | 20µM* | u | u | u | 47.8*
O=C(/C=C/c1ccco1)Nc1nc(-c2ccccc2)cs1 | -0.5% | 2.9% | 2.5% | -5.9% | -4.9 | 31.3% | x | x
O=C(CSc1nc2ccccc2n1CCc1ccccc1)N1CCOCC1 | 1.1%[57.1 µM] | -5.8% | -14.4% | -20.5% | 1.7 | 0.4% | x | x
NC(=O)c1ccc(NC(=O)COC(=O)/C=C/c2ccc(Br)o2)cc1 | x | -6.4% | 35.5µM* | 2.82µM* | -57.8* | 22.4µM* | 42.3* | 67.5* | TbPGK inh=8.19µM*;Pol kappa inh-2=u
SMILES | POLB inh | FEN1 inhibitor | Pol kappa inh-1 | Pol eta inh-1 | PI5P4Ka inh | Pol iota inh | Pol iota confirm | Pol eta inh-2 | others
COc1ccc(Oc2c(OC)cc(NCc3ccc(CN)cc3)c3ncccc23)cc1 | x | x | x | 3.16µM* | -10.4 | x | 7.52* | 15.1* | Pol kappa inh-2=2.99*
Cc1nc(S/C(=C/c2ccc(OCc3ccc(C(=O)O)cc3)cc2)C(=O)O)n[nH]1 | -26.1% | u | 39.8µM* | 20µM* | u | 3.98µM* | 11.9* | 26.9*
Cc1ccc(-n2nc3c(=O)n(C(C)C(=O)NCc4ccccc4C)nc(C)c3c2C)cc1 (stereo unspecified) | 44.7µM* | u | -10.0% | 89.1µM* | x | -25.5% | 75.2* | u | Pol kappa inh-2=67*
CCOc1ccccc1NC(=O)N1CCc2c(sc3c2CCCC3)C1c1ccccc1 (stereo unspecified) | 1.8% | 3.7% | -3.4%[60.1 µM] | -18.7% | x | 21.2% | x | x
CCOc1ccc(N(CC)C(=O)c2cc3c(s2)-c2ccccc2OC3)cc1 | 37.0% | -18.1% | 4.4% | -17.9% | x | 0.6% | x | x
O=C(Nc1ccc(C(=O)N2CCCCC2)cc1)c1ccccc1 | x | -3.4% | -5.4% | 2.7% | -26.5 | 2.8% | x | x
CN(C)S(=O)(=O)c1ccc(C(=O)Nc2ccn(C)n2)cc1 | -1.8% | 0.0% | 1.4% | -3.3% | 0.3 | 28.9% | x | x
